Test results published in ChEMBL document CHEMBL3988442, “University of Dundee, Small-Polar-MMV Screening Library” (2021).

The molecules below were run against AMP-activated protein kinase, AMPK (Homo sapiens) (UniProt P54646+O43741+P54619+Q9UGJ0+Q9Y478+Q13131+Q9UGI9) (assay: AMP-dependent Kinase enzyme assay. An in vitro enzyme assay that detects ADP turnover that is directly proportional to AMPK activity. This uses naive AMPK that is activated during the assay with MK-8722). Conditions: 30 µM.
Format: functional
Set-up: scale not given: direction of the effect not stated beside the values

Compared with `Cc1ncc(C(=O)NCCOc2ccccc2F)c(C)n1`, `O=C(c1coc(COc2ccccc2F)n1)N1CCC[C@H]1CO` is higher in Percent Effect: -16.7% for the first, 8.7% for the second.

Compared with `CCc1nn(C)c(Cl)c1CN(CC)Cc1cnn(CC)c1`, `Cn1cc(CNCCNc2ncc(Cl)cc2Cl)cn1` is lower in Percent Effect: 1.72% for the first, -10.3% for the second.

Compared with `Cc1cnc2c(C(=O)N3CCCC(OCc4ccccn4)C3)cnn2c1` (stereo not given), `COc1cc(CCC(=O)N2CCC(c3cc4ncc(C)nc4[nH]3)C2)on1` (stereo not given) is lower in Percent Effect: 4.92% for the first, -0.349% for the second.

Going from `Cc1cc(-n2cccn2)ccc1CN1C[C@@H](CN(C)C)[C@@H](CO)C1` to `COc1cccc(CCn2ccnc2-c2cn(C3CCNCC3)nn2)c1`, the Percent Effect falls from -2% to -20.9%.

First: CCc1ccc2nc(C)cc(C(=O)N[C@@H]3CNC[C@H]3O)c2c1
Second: Cc1nsc(C(=O)NCCc2ccc(S(N)(=O)=O)cc2)n1
The Percent Effect of the first is lower: 0.636% for the first, 2.83% for the second.

Going from `Clc1ccc2c(c1)C=C(CNC1CCc3ncnn3C1)CO2` (stereo not given) to `COc1ccc(Cl)cc1-n1nc(C2CCCC2)nc1Cn1cnnn1`, the Percent Effect falls from 12.6% to -6.62%.

Compared with `COc1cccc(CN(C)Cc2c(C)noc2C)c1OC`, `COc1ccc(CCCN(C)C(=O)c2cc(Cl)c[nH]2)cc1OC` is lower in Percent Effect: 18.1% for the first, 7.77% for the second.

First: OCCc1ncnn1Cc1cccc(Cl)c1
Second: O=C(NCC(F)(F)F)c1ccc(-n2cccn2)nn1
The Percent Effect of the first is higher: 32.2% for the first, 0.877% for the second.

First: COc1ccc(C(=O)N2C[C@@H](NC(=O)N(C)C)[C@H](C(C)C)C2)c(OC)n1
Second: COc1ccc(C2(C(=O)N3C[C@@H](C(=O)O)[C@H](C(C)C)C3)CC2)cc1
The Percent Effect of the first is lower: 1.82% for the first, 2.55% for the second.

Compared with `CCn1nc(C)c(C(C)Nc2cc(C3CCNCC3)nc(C)n2)c1C` (stereo not given), `Cc1noc(C(C)N2CCC(c3nc4ccccc4[nH]3)CC2)n1` (stereo not given) is higher in Percent Effect: 0.304% for the first, 1.83% for the second.

Going from `CC(CN1CCOC1=O)NC(=O)c1cccc(Cl)c1Cl` (stereo not given) to `CN1CC(C(=O)NCCc2ccc3c(c2)OCCO3)CC1=O` (stereo not given), the Percent Effect falls from 10% to 2.3%.

Compared with `CCc1cc(NCCCc2nc(C)no2)nc(-c2ccncc2)n1`, `CCOc1ccccc1C(C(=O)O)N(C)Cc1cc(C)[nH]n1` (stereo not given) is higher in Percent Effect: -1.39% for the first, 5.49% for the second.

Going from `CCc1ccccc1OCCN(C)C(=O)CN1CCCC1` to `COC(=O)CC1CCCCN1CC(=O)NCCc1ccc(F)cc1` (stereo not given), the Percent Effect rises from -130% to 6.06%.

Compared with `c1ccc(-c2cc(CN3CCCCCC3c3ccco3)on2)nc1` (stereo not given), `O=C(c1cc(C2CC2)nc2onc(-c3ccccc3)c12)N1CCOCC1` is lower in Percent Effect: 8.41% for the first, 4.72% for the second.

Compared with `Cc1cccc(C)c1Oc1ncccc1CNC(=O)C1COC(=O)N1` (stereo not given), `CN1CC(C(=O)NCc2ccc(Br)cc2F)CC1=O` (stereo not given) is higher in Percent Effect: -10.7% for the first, 8.64% for the second.

Going from `CN(CCSc1nncn1CC(F)(F)F)c1ccccc1` to `Cn1cccc1CN(C(=O)Cc1cccs1)C1CC1`, the Percent Effect falls from 8.89% to -4.04%.

Compared with `CCCS(=O)(=O)CC(=O)Nc1ccsc1`, `Cc1ccnc2c1NC(=O)CN2C(=O)CCC(F)(F)F` is higher in Percent Effect: -1.52% for the first, 1.79% for the second.

First: CCc1nsc(N2CCCN(CC(=O)N(C)C3CC3)CC2)n1
Second: CC(C)c1nc(C2CCCN2CCN2CCCCC2)no1 (stereo not given)
The Percent Effect of the first is higher: 7.28% for the first, -7.59% for the second.

Going from `COc1ccc(CC2(CO)CCN(c3cc(C(N)=O)ccn3)CC2)cc1` to `C[C@H](N)C(=O)N1CCC(c2[nH]ncc2-c2ccccc2)CC1`, the Percent Effect falls from 8.7% to -8.96%.

Going from `O=C(CCn1ccnc1)N1CCCC(n2cncn2)C1` (stereo not given) to `Cc1ccnc(C2COCCN2C)n1` (stereo not given), the Percent Effect rises from 11.8% to 26%.
